Compound activity as filed in PubChem.
Hits are enriched below; roughly 7.9% of the tested compounds scored in any of these assays.
KB-3-1 tox – qHTS assay for MDR1-selective chemotherapeutics: Primary screen using the parental adenocarcinoma cell KB-3-1; KB-3-1 viability, CellTiter-Glo ATP luminescence, 72 h; Potency, µM (doses to about 46.1 µM), actives largely listed as cytotoxic; 400,000 compounds, 1.4% hits; AID 1347075, 2019; further: nearly all actives have a fitted effect of over 60% in size
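Cells are dispensed, compounds pinned in, plates held at 37 °C for 72 h, then CellTiter-Glo is added and luminescence read after 10 minutes. Cell line: parental KB-3-1 in phenol-red-free DMEM, 10% FBS.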
HT1080 IDH1KD tx – qHTS for induction of synthetic lethality in tumor cells producing 2HG: qHTS for the HT-1080-IDH1KD cell line | HT-1080 IDH1 knockdown viability, ATP luminescence, 48 h | Potency, µM (series often up to 46.1 µM), hits mostly cytotoxic | 360,000 compounds, 2% hits
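Viability of IDH1-knockdown HT-1080 fibrosarcoma cells was assessed by CellTiter-Glo after 48 h at 37 °C with titrated compound; concentration-effect curves were classified by fit quality and response size.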
KB-V1 MDR tox – qHTS assay for MDR1-selective chemotherapeutics: Primary screen using the drug-selected MDR subline cells KB-V1. KB-V1 MDR cells viability, CellTiter-Glo, 72 h. Potency, µM (titrated, usually from 46.1 µM), hits mostly cytotoxic. 400,000 compounds, 3.4% hits. AID 1347076, 2019; further: nearly all actives have a fitted effect of over 60% in size
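Cells of the MDR subline KB-V1 are plated, dosed with compound at multiple concentrations, and incubated 72 h at 37 degrees C; CellTiter-Glo is then added and luminescence read after 10 min.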
HT1080NT lethal – qHTS for induction of synthetic lethality in tumor cells producing 2HG: qHTS for the HT-1080-NT fibrosarcoma cell line | Potency, µM (titrated, usually from 46.1 µM), usual class: cytotoxic | AID 686970, 2013 | HT-1080-NT fibrosarcoma viability, CellTiter-Glo ATP luminescence, 48 h | 360,000 compounds, 1.6% hits;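 further: NT is the 2HG producing partner of a matched IDH1 knockdown line; nearly all actives have a fitted effect of over 55% in size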
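Fibrosarcoma NT cells, 750 per well in 5% FBS RPMI, were exposed to compound for 48 hours. Viability: CellTiter-Glo luminescence.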
SW480 rerep – A quantitative high throughput screen for small molecules that induce DNA re-replication in SW480 colon adenocarcinoma cells; SW480 DNA re-replication, Hoechst DNA content imaging, 48 h; Potency, µM (top dose mostly 46.1 µM), usual class: activators; 340,000 compounds, 1.8% hits; AID 624297, 2012; further: nearly all actives have a fitted effect of over 55% in size
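Hoechst fluorescence of nuclei (405 nm excitation, 500-530 nm emission) measured by plate-scanning imager after 48 hr compound exposure at 37 C; re-replication scored as increased number of nuclei with elevated intensity.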
MCF10A rerep – A quantitative high throughput screen for small molecules that induce DNA re-replication in MCF 10a normal breast cells; MCF 10A DNA re-replication, Hoechst nuclear intensity, 48 h; Potency, µM (titrated, usually from 46.1 µM), usual class: activators; 350,000 compounds, 2.9% hits; further: nearly all actives have a fitted effect of over 50% in size
A number is an active result; i = inactive; ? = inconclusive; nt = not tested or not shown; ! = not confirmed by another sample; [ ] = another dose, or the depositor's remark. The call rests on the fitted dose curve; in most records, active means well fitted curve in the direction sought with a large enough effect; inconclusive means small, poorly fitted or top-dose-only effect, or another doubt; inactive means no such curve, though single readings can be large; an effect the other way counts as inactive or inconclusive.

SMILES | KB-3-1 tox | HT1080 IDH1KD tx | KB-V1 MDR tox | HT1080NT lethal | SW480 rerep | MCF10A rerep
CCOC(=O)/C(C#N)=C1/SC(C)C(=O)N1c1ccc(Br)cc1 (stereo unspecified) | i | i | i | i | i | ?
C1=C(c2c[nH]c3ccccc23)CCN(Cc2ccccc2)C1 | ? | ? | i | ? | 13µM | 16µM
CN(C)P(=O)(C(Cl)=C(N1CCCCC1)N1CCCCC1)N(C)C | i | 12.6µM | i | i | i | i
CCOC(=O)C1=C(NC(=S)NC(=O)c2ccccc2)c2ccccc2CC12CCCC2 | ? | ? | ? | ? | ? | 12µM
CC1c2ccccc2-n2nncc2CN1CC1CCCCC1 (stereo unspecified) | i | i | i | i | i[9.22 µM] | i
Cc1ccc2[nH]c3c(c2c1)CN(C(=O)CN1C[C@H]2C[C@@H](C1)c1cccc(=O)n1C2)CC3 | i | ? | i | i | 4.1µM | i
CCOC(=O)[C@]12Cc3c(cc(OC)c(OC)c3OC)[C@H]1N(C)C(=O)c1ccccc12 | ? | i | i | i | nt | nt
CCCCCSc1cc(OC)c(CCNC)cc1OC | i | 21µM | i | ? | ? | i
CCC(NC(=O)OC(C)(C)C)C(=O)Oc1cc(C)cc2oc(=O)c3c(c12)CCC3 (stereo unspecified) | i | i | 14.6µM | i | i | i
CCCCCc1nc2ccccc2c(=O)n1-c1ccc(C)cc1 | i | nt | i | nt | nt | nt
N#CSCC(=O)N1c2ccccc2CCc2ccccc21 | ? | 23µM | 23µM | ? | ? | ?
Cc1cccc(N=Cc2c(O)n(-c3ccccc3C)c(=O)[nH]c2=O)c1 | i | i | i | i | i | ?
CCCCOc1nc2ccccc2c(=O)n1-c1ccccc1 | i | i | 16µM | i | i | ?
C[C@]12CC[C@H]3[C@@H](CC[C@]4(O)C[C@@H](O)CC[C@]34C=O)[C@@]1(O)CC[C@@H]2C1=CC(=O)OC1 | 0.52µM | 0.65µM | 0.92µM | 1.2µM | 2.6µM | ?
c1ccc2c3c(ccc2c1)OCC1CONC31 (stereo unspecified) | i | i | i | i | i | i
CC12Cc3cnoc3C=C1CCC1C2CCC2(C)C1CCC2(C)O (stereo unspecified) | 6.5µM | i | ? | i | i | ?
COc1ccccc1N1CCN(CCc2c[nH]c3cc4c(cc23)OCO4)CC1 | i | ? | 18µM | i | i | i
C=CCn1c(=O)c(C=Nc2cccc([N+](=O)[O-])c2)c(O)n(CCCC)c1=O | i | i | i | i | i | i
Cc1ccc(-n2c(O)c(/C=C3/C(c4ccccc4)=Nc4ccccc43)c(=O)[nH]c2=O)cc1 | 3.66µM | ? | ? | 7.31µM | 3.66µM | 5.17µM
CC12CCC3C(CCC4(O)CC(O)CCC34C=NO)C1(O)CCC2C1=COC(=O)C1 (stereo unspecified) | 0.37µM | 0.58µM | ? | 0.82µM | 1.6µM | ?
Nc1c2c(nc3sc4c(c13)CCCCC4)CCCC2 | 29.1µM | ? | ? | ? | i | ?
CCOC(=O)c1c(C)n(Cc2ccc(F)cc2)c2ccc(O)cc12 | ? | i | 16µM | i | ? | i
Cn1c(CN2CCCCC2)nc2cc(NC(=O)c3cccc(Br)c3)ccc21 | 18µM! | ? | ? | ? | i | ?
c1ccc(N2CCN(c3ccccc3)CC2)cc1 | i | nt | i | nt | nt | nt
CCC(C(=O)N1C[C@H]2C[C@@H](C1)c1cccc(=O)n1C2)c1ccccc1 (stereo partly specified) | i | i | i | i | ? | i
SMILES | KB-3-1 tox | HT1080 IDH1KD tx | KB-V1 MDR tox | HT1080NT lethal | SW480 rerep | MCF10A rerep
COc1ccc(-c2nc3ccccc3c(=O)n2-c2cccnc2)cc1 | i | i | 13µM | i | i | i
COc1ccc(-c2nc3ccc(C(=O)N4CCC5(CC4)OCCO5)cc3nc2-c2ccc(OC)cc2)cc1 | i | i | i | i | 23.1µM | ?
Cc1ccc(C(C)C)c(OCC#CCN2CCCC2)c1 | i | i | i | i | i | i
COC(=O)C1=C(c2cccc(C#N)c2)C[C@@H]2CC[C@H]1N2C(=O)N1CCc2cc(OC)c(OC)cc2C1 | i | i | i | i | i | i
CCn1nc(-c2cccs2)nc2c(=O)n(C)c(=O)nc1-2 | ? | 2.59µM | ? | 3.26µM | ? | 0.731µM
COc1ccc(-n2c(/C=C/c3ccc(O)cc3)nc3ccccc3c2=O)cc1 | ? | ? | ? | ? | i | 0.82µM
CC1=C(C(=O)O)N2C(=O)C(NC(=O)CCCC(=O)O)C2SC1 (stereo unspecified) | i | i | i | i | i | i
CCC(=NCCOc1ccc(Cl)cc1)c1c(O)n(C)c(=O)n(C)c1=O | ? | i | 18.4µM | ? | i | i
NC(Cc1ccccc1)c1csc(Nc2ccccn2)n1 (stereo unspecified) | i | ? | i | ? | nt | nt
COc1cc(NS(=O)(=O)c2ccc3c(c2)oc(=O)n3C)cc(OC)c1OC | 7.3µM | ? | ? | ? | 21µM | ?
O=C1NC(=S)NC(=O)C1C/C=C/c1ccccc1 | i | i | i | i | i | i
COc1cc(/C=N/NP(=S)(c2ccccc2)c2ccccc2)ccc1O | i | i | i | i | i | 11.2µM
Cc1nn(Cc2ccccc2Cl)c(C)c1C(=O)Nc1nnc(C2CC2)s1 | i | 2.5µM | i | ? | ? | i
O=C(N/N=C/c1c(O)n(Cc2ccc(F)cc2)c(=S)[nH]c1=O)c1ccncc1 | i | i | i | i | i | ?
O=C1/C(=C/c2ccccc2)C[C@@]2(O)[C@H]3Cc4ccc(O)c5c4[C@@]2(CCN3CC2CC2)C1O5 (stereo partly specified) | ? | 3.66µM | 7.31µM | 1.64µM | ? | 4.61µM
COc1cc2cc(c1Cl)N(C)C(=O)CC(OC(=O)C(C)N(C)C(C)=O)C1(C)OC1C(C)C1CC(O)(NC(=O)O1)C(OC)C=CC=C(C)C2 (stereo unspecified) | ? | ? | 0.461µM | 0.0041µM | ? | ?
COc1ccc(S(=O)(=O)N2Cc3ccccc3-n3nncc3C2)cc1 | i | i | i | i | nt | nt
CCOC(=O)[C@]12Cc3ccsc3[C@H]1N(Cc1ccccc1)C(=O)c1ccccc12 | ? | i | ? | i | ? | ?
Cc1ccc(NP(=O)(Oc2ccccc2)Oc2ccccc2)cc1 | i | i | i | i | i[1.84 µM] | i
Cc1c(C)c2ccc(OCC(=O)N3CCC(C(=O)O)(c4ccccc4)CC3)cc2oc1=O | i | i | i | i | i | i
